Data from PubChem BioAssay (NCI).
The panel holds about 83,000 compounds, 20% with a hit somewhere; the sample as a whole holds those more often.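 Cell lines were cultured in 96-well plates, exposed to a single compound concentration, and assessed for percent growth 48 hours later.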 Calls of active or inactive are those of the source. Rule for the calls: active = growth percent below 10; inactive = the rest.

tested on: HL-60(TB) leukemia; assay: NCI-60 one-dose screen, 48 h (100 = growth as untreated, 0 = no growth, -100 = all killed); details: 10 µM unless noted

Compound	growth
CC1=C(C#N)C2=NNCC(c3ccccc3)=NN2C(c2ccccc2)=C1	138% (inactive)
CS(=O)(=O)c1ccc(-n2nc(C(=O)NCc3ccccc3)cc2-c2ccc(Cl)cc2)cc1	83% (inactive)
O=C(CSc1nnc(-c2ccc3nc(-c4ccc(Cl)cc4)[nH]c3c2)o1)Nc1ccc(Br)cc1	-22.3% (active)
O=C(NNc1ccccc1)n1c(=O)c2ccccc2c(=O)n1-c1ccccc1	82.7% (inactive)
Cc1ccc(-c2nc(C#N)c(S(=O)(=O)N3CCN(S(C)(=O)=O)CC3)o2)cc1	2.43% (active)
Cn1cc(-c2cc3nc(-c4c[nH]c5ccc(Br)cc45)cc(N)n3n2)c2ccccc21	-45.3% (active)
CN(C)c1nc(NCCNS(=O)(=O)c2ccc(C(=O)/C=C/c3ccc(F)cc3)cc2)nc(N2CCOCC2)n1	-20.3% (active)
COc1cc(/C=N/NC(=O)c2ccc3nc(-c4ccc(Cl)cc4)[nH]c3c2)cc(OC)c1OC	32.1% (inactive)
N#C/C(=C\c1ccc(N(c2ccccc2)c2ccccc2)cc1)C(N)=O	68.7% (inactive)
COc1ccc(C(=O)/C=C/c2ccc(OCc3ccc(F)cc3)c(OC)c2)cc1OC	-5.63% (active)
CCOc1ccc(-c2cc(-c3cc(C(C)C)c(O)cc3C)nn2-c2ccc(S(N)(=O)=O)cc2)cc1	9.77% (active)
C[C@H]1[C@@H](CC(=O)N[C@@H](Cc2coc3ccccc23)B(O)O)O[C@@H]2OC3(C)CC[C@H]4[C@H](C)CC[C@@H]1[C@@]24O3	11.2% (inactive)
O=C(NN1C(=O)/C(=C/C=C/c2ccc([N+](=O)[O-])o2)SC1=S)c1ccc(Cl)cc1	-7.52% (active)
